# Bioassay records deposited in PubChem by National Center for Advancing Translational Sciences (NCATS).
# This is a sample that favours compounds with a hit; in the whole collection about 7.5% have one here.
# SMN2 splice enh: SMN2 splice variant enhancement. 210,000 compounds, 2.8% hits. HEK293 SMN2-luciferase splicing reporter, luminescence, 30-36 h. Potency, µM (doses to about 46.1 µM), for inactives: at the top dose activity change, positive = activation, usual class: activators. AID 1458; also: % of control where 0% means no effect; nearly all actives have a fitted effect of over 55% in size
#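 HEK293 cells carry an SMN2 […]–luciferase reporter in which exon 7 inclusion puts luciferase in frame. Cells were plated 10-12 h before compound addition, then incubated 30-36 h at 37C. ONE-Glo luminescence was read; sodium butyrate at 4.5 mM final served as control.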
# ELG1 genotox: induces genotoxicity in HEK293T cells with luciferase-tagged ELG1; Potency, µM (titrated, usually from 46 µM), for inactives: top-dose activity change, positive = activation, usual class: activators; AID 504466; 330,000 compounds, 1.3% hits; HEK293T ELG1-luciferase reporter, luminescence, 16 h; also: % of control where 0% means no effect; nearly all actives have a fitted effect of over 60% in size
#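 Screening used a luciferase reporter fused to human ELG1 in HEK293T cells. Luminescence was read on a CCD plate imager after 16 hr exposure and 30 min ONE-Glo incubation.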
# Rab9 promoter act: activates the Rab9 promoter | Huh7 Rab9 promoter-luciferase reporter, luminescence, 24 h | Potency, µM (series often up to 9.22 µM), without a hit: top-dose activation, negative = inhibition, actives largely listed as activators | 320,000 compounds, 2.8% hits; also: % of control where 0% means no effect; nearly all actives have a fitted effect of over 60% in size
#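 Using Huh7 cells stably transfected with Rab9 promoter–luciferase, compounds were incubated 24 h at 37 °C, 5% CO2; luciferase luminescence was read 10 min after reagent addition.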
# FLuc modulator: firefly luciferase modulation, counter-screen for miR-21 project. P08659. purified FLuc, Km substrates, luminescence inhibition. Potency, µM (series often up to 57.5 µM), without a hit: top-dose activity change, negative = inhibition, most hits filed as inhibitors. 360,000 compounds, 6.9% hits. AID 588342;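 also: plate controls were vehicle for no effect and reference inhibitor for full effect; nearly all actives have a fitted effect of over 55% in size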
# Target sequence (P08659 whole entry, looked up): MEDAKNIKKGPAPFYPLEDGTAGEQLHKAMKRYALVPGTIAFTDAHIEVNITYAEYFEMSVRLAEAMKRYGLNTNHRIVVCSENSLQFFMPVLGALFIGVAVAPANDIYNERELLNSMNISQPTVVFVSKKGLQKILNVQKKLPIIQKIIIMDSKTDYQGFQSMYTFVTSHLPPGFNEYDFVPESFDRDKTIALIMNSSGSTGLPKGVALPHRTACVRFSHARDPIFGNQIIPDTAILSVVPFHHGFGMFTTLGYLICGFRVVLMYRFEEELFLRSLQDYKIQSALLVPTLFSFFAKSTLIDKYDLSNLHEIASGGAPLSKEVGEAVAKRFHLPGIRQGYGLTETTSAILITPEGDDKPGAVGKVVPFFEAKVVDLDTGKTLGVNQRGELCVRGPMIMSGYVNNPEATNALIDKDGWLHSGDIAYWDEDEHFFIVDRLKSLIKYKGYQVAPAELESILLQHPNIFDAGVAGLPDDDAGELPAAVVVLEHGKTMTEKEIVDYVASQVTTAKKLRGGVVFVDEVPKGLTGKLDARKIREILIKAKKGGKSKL
#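 Biochemical qHTS of compounds, final roughly 60 µM downward over six points, against 10 nM purified firefly luciferase using Km concentrations of substrates (10 uM D-luciferin, 10 uM ATP) in Tris acetate pH 7.5 buffer; luminescence output.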
# NPC1 prom act: NPC1 promoter activation | 320,000 compounds, 2.4% hits | Huh7 NPC1 promoter luciferase reporter, 24 h | Potency, µM (series often up to 9.22 µM), inactives show at the highest dose activation, most hits filed as activators; also: % of control where 0% means no effect; nearly all actives have a fitted effect of over 60% in size
#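 Huh7 reporter cells (NPC1 promoter driving luciferase) are dosed with compound for 24 h at 37 °C, 5% CO2; luciferase detection reagent is then added and luminescence measured after 10 min at ambient temperature.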
# An asterisk follows results filed as active; ? = inconclusive; / = no result shown; [ ] = remark or other dose. Calls follow the shape of the dose curve; as a rule, active = well fitted curve in the direction sought with a large enough effect; inconclusive = small, poorly fitted or top-dose-only effect, or another doubt; inactive = no such curve, though single readings can be large; an effect the other way counts as inactive or inconclusive. Potency is read from the fitted curve at half-maximal effect.
SMILES,SMN2 splice enh,ELG1 genotox,Rab9 promoter act,FLuc modulator,NPC1 prom act
O=C(O)c1cccc(S(=O)(=O)N(Cc2ccccc2)c2ccccc2)c1,-1%,-2%,2%,?,5%
CCN(CC)CCNC(=O)c1cn(CCOC)c(=O)c2c1c1ccccc1n2C,-10%,2%,-3%,-1%,0%
O=C(CSc1nnc(-c2ccccc2F)o1)NC1CC1,/,10%,/,/,/
CC(=O)Nc1ccc(-c2cc(C(=O)O)c3ccccc3n2)cc1,/,-2%,0%,3.4µM*,-3%
CCc1ccc(CN(C(=O)c2oc3ccccc3c2C)C2CCS(=O)(=O)C2)cc1 (stereo not given),/,0%,1%,0%,-4%
Cc1nc(-c2ccccn2)sc1C(=O)Nc1ccc(F)cc1,13%,1%,15%,-20%,20%
COCCCn1cnc2c(c1=O)c1nc3ccccc3nc1n2CCc1ccccc1,/,-4%,0%,5%,1%
Cc1ccc(-c2nc3cccnc3s2)cc1NC(=O)Cc1ccccc1,/,/,/,1.1µM*,/
O=C(Nc1cccc(-c2cn3c(n2)SCC3)c1)c1ccc2ccccc2n1,13µM*,?,0.4µM*,3µM*,0.28µM*
Cc1ccc2nc(-c3ccc4c(c3)OCCO4)cn2c1,/,?,-37%,0.067µM*,-32%
COc1ccccc1C(=O)Nc1c(C(=O)NC(C)(C)C)oc2ccccc12,/,/,/,0%,/
O=C(NCCc1ccccc1)c1cccc(N2CCCC2=O)c1,/,?,0.32µM*,2.1µM*,0.5µM*
CC(OC(=O)c1cc2sccc2n1C)C(=O)NCCc1ccccc1 (stereo not given),-6%,-2%,-2%,-6%,1%
CC(=O)Nc1ccc(Cc2ccc3[nH]c(=O)cc(C)c3c2)cc1,8%[9.22 µM],21µM*,-1%,3%,-3%
CCN(CC)S(=O)(=O)c1ccc(Cl)c(NC(C)=O)c1,-13%,0%,-1%,1%,1%
COC(=O)c1ccc(NC(=O)c2ccccc2NS(C)(=O)=O)cc1,6%,-4%,1%,12µM*,0%
COc1ccc2cc3c(N)c(C(=O)N4CCCC4)sc3nc2c1,11µM*,?,1.4µM*,2.7µM*,1.8µM*
O=C(CN1CCN(Cc2ccc3c(c2)OCO3)CC1)NCC(F)(F)F,/,0%,-3%,3%,-4%
COc1cccc(-c2nc(-c3ccc(NC(=O)c4cccs4)cc3)no2)c1,-17%,14%,?,13µM*,30%
Cc1cccc2sc(NC(=O)CNS(=O)(=O)c3ccc(Br)s3)nc12,-18%,-1%,6%,0%,3%
COc1ccc(OC)c(C(=O)CSc2ncc3c(n2)-c2ccccc2N(Cc2ccccc2C)S3(=O)=O)c1,/,/,/,3%,/
COc1ccc(/C(C)=N/Nc2nc3ccccc3nc2C)cc1,/,7%,6%,2.7µM*,4%
COc1ccc(C2=NOC(C(=O)N3CCCc4ccccc43)C2)cc1 (stereo not given),0%,-1%,8%,13µM*,4%
CC(C)Oc1ccc(C(=O)Nc2ccc(N(C)C)cc2)cc1,/,4.1µM*,18%,3.4µM*,19%
O=C(Nc1ccc(F)c(Cl)c1)Nc1cnccn1,-1%,-3%,-2%,2%,-2%
SMILES,SMN2 splice enh,ELG1 genotox,Rab9 promoter act,FLuc modulator,NPC1 prom act
CCOC(=O)c1c(C)nc2sc(C(=O)Nc3ccc(C(C)=O)cc3)c(N)c2c1-c1ccc(OC)cc1,-2%,-4%,-4%,3%,7%
CCOC(=O)Cc1nnc(NC(=O)c2ccccc2OC)s1,-8%,13%,-33%,17µM*,7%
N#C/C(=N\Nc1ccc(Cl)c(Cl)c1)C(=O)C1CC1,/,8%,?,27µM*,?
CN(c1ccccc1)c1ccc(/C=C/[N+](=O)[O-])cc1,-84%,-6%,17%,11µM*,9%
Cc1cccc(NC(=S)N2N=CCC2c2ccccc2)c1 (stereo not given),5%,?,20%,21µM*,?
CCc1cccc2nc3c(c([Si](CC)(CC)CC)c12)Cn1c-3cccc1=O,-26%,/,/,/,/
Cc1cc(C(=O)CN2C(=O)C(=O)N(Cc3ccccc3)C2=O)c(C)n1-c1ccccc1F,-1%,2%,-3%,19µM*,0%
CCn1cc(C(=O)NCC(=O)NCCCN2CCOCC2)c(=O)c2cc3c(cc21)OCO3,/,2%,0%,0%,2%
COc1ccccc1C(=O)COC(=O)c1ccccc1O,5%,16%,13%,21µM*,-11%
